Assay [1] can be described thus: Nuclear factor erythroid 2-related factor 2/antioxidant responsive element (Nrf2/ARE) small molecule agonists: qHTS cell viability counter screen in human keratinocytes (AID 1919968; active = well fitted curve in the direction sought with a large enough effect in the repeat runs; an effect the other way counts as inactive or inconclusive; also: nearly all actives have a fitted effect of over 55% in size; also: potency is read from the fitted curve at half-maximal effect). The method, boiled down: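 KeratinoSens cells (HaCaT keratinocytes stably carrying an ARE-luciferase reporter) were seeded at 1,500 cells/well and rested 5 h at 37 C/5% CO2. They were then exposed to compounds in DMSO for 23 h. Viability was read by CellTiter-Fluor fluorescence after 1 h.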

In assay [2] the target is Gonadotropin-releasing hormone receptor (Homo sapiens) (UniProt P30968). Kind of assay: Human gonadotropin-releasing hormone receptor (GnRHR) small molecule agonists, calcium flux assay in GnRHR-HEK293 cells (AID 1920063). Also: nearly all actives have a fitted effect of over 35% in size. The gist of the method:
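HEK293 cells stably expressing human GnRHR were plated 18 h at 37 °C, loaded with calcium dye 1 h at 37 °C, then given compound in agonist mode; fluorescence (Ex/Em 480/540) read kinetically for 3 min at 1 s intervals.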
(In general: A change in cytosolic calcium serves as a functional read-out for many receptors and channels.)

Assay [3] concerns the target KiSS-1 receptor (Homo sapiens) (UniProt Q969F8). The experiment in a line: Human kisspeptin (KISS1R) small molecule agonists, calcium flux assay in KISS1R-HEK293 cells (AID 1920064; active = well fitted curve in the direction sought with a large enough effect in the repeat runs; an effect the other way counts as inactive or inconclusive). The gist of the method: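 HEK293 cells stably expressing human KISS1R were plated 18 h at 37 °C, loaded with calcium dye for 1 h at 37 °C, then given compound by pin tool. Fluorescence (Ex/Em 480/540) was read kinetically for 3 min.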

Assay [4] in a line: G protein-coupled receptor (GPCR) small molecule agonists, calcium flux assay: HEK293 wild type cell line counter screen (AID 1920065). The method, boiled down: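 Cells were plated and cultured 18 h at 37 C/5% CO2, then loaded with calcium dye for 1 h at 37 C. Compounds in DMSO were pin-transferred in agonist mode, and fluorescence (Ex/Em 480/540) was read kinetically for 3 min at 1 s intervals.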

Assay [5] can be described thus: p53 small molecule agonists, cell-based qHTS assay with human liver microsomes (AID 1963577). The gist of the method: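 Fluorescence of the beta-lactamase reporter in p53RE-bla cells, detected with LiveBLAzer substrate (2 h, room temperature, dark), served as the read-out after 16 h compound exposure at 37 C with human liver microsomes and NADPH, each 0.5 mg/mL final.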
(In general: qHTS replaces the single test concentration by a dilution series.)

Assay [6] in a line: p53 small molecule agonists, cell-based qHTS assay with rat liver microsomes (AID 1963578). The gist of the method:
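Cells carrying a p53 response element–beta-lactamase reporter were plated and rested 5 h, then dosed with compound in DMSO plus rat liver microsomes and NADPH, each at 0.5 mg/mL final. After 16 h at 37 C, LiveBLAzer substrate was added for 2 h.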

Assay [7] in a line: p53 small molecule agonists, cell-based qHTS assay with rat liver microsomes: qHTS cell viability counter screen (AID 1963580). Also: nearly all actives have a fitted effect of over 45% in size. The method, boiled down: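 In HCT-116 cells carrying a p53 response element-bla reporter, compounds were metabolically activated in situ by rat liver microsomes with NADPH over 16 h. Cell ATP content then served as the cytotoxicity measure.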
Assay [8] can be described thus: p53 small molecule agonists, cell-based qHTS assay: qHTS cell viability counter screen (AID 1963581). Also: nearly all actives have a fitted effect of over 45% in size. Also: potency is read from the fitted curve at half-maximal effect. The gist of the method: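 p53RE-bla HCT-116 cells were exposed to compounds for 16 h at 37 C; after the beta-lactamase FRET read in the same wells, CellTiter-Glo was added and luminescence (intracellular ATP) read after 30 min at room temperature.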
Assay [9] deals with 5-hydroxytryptamine receptor 2A (Homo sapiens) (UniProt P28223). Kind of assay: 5-hydroxytryptamine receptor 2A (HTR2A) small molecule antagonists, cell-based qHTS assay (AID 1963586). Also: nearly all actives have a fitted effect of over 45% in size. The method, boiled down:
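Antagonist-mode intracellular calcium assay: DOI (4 nM) added after 5 min compound pre-incubation at room temperature to dye-loaded HTR2A-CHO cells. Fluorescence followed for 3 min, sampled every second.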

The target of assay [10] is Muscarinic acetylcholine receptor M1 (Homo sapiens) (UniProt P11229). The experiment in a line: Cholinergic receptor muscarinic 1 (CHRM1) small molecule antagonists, cell-based qHTS assay (AID 1963588). Also: nearly all actives have a fitted effect of over 40% in size. The gist of the method: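 CHRM1-CHO calcium-flux assay, antagonist mode. Cells were seeded 18 h, dye-loaded 1 h at 37 C and given compound for 5 min at RT, then acetylcholine was added at 50nM. FDSS fluorescence was read 3 min; 15 concentrations, three runs.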
Muscarinic acetylcholine receptor M1 (Homo sapiens), sequence (P11229 whole entry, looked up): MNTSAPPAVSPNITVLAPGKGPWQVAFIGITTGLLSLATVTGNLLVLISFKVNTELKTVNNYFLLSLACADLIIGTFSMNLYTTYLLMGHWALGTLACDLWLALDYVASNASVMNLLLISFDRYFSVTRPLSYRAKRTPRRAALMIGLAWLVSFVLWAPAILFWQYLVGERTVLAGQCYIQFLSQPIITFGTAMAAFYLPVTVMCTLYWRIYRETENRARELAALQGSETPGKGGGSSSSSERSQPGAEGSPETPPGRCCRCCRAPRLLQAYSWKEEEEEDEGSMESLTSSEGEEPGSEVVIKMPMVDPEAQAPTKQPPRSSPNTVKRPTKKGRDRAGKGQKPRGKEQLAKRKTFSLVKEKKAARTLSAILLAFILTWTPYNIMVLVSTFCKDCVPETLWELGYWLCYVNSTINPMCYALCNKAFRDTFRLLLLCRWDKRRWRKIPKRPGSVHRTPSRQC

For assay [11] the target is unchanged. Kind of assay: Cholinergic receptor muscarinic 1 (CHRM1) small molecule agonists, cell-based qHTS assay (AID 1963589). Also: nearly all actives have a fitted effect of over 35% in size. The gist of the method: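 CHO cells stably expressing human CHRM1, seeded 18 h at 37 C/5% CO2, dye-loaded 1 h at 37 C, then given compound in agonist mode; intracellular calcium fluorescence read kinetically at 1 s intervals. Fifteen concentrations, three independent runs.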

The nature of assay [12]: cAMP Responsive Elements (CRE) small molecule agonists, cell-based qHTS assay (AID 1963590). The method, boiled down: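 CRE-bla HEK 293T cells in DMEM with 10% dialyzed FBS, NEAA, pyruvate and 25 mM HEPES were plated 18 h at 37 C/5% CO2, then exposed to compounds in DMSO for 3 h before LiveBLAzer B/G FRET substrate addition.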
The target in assay [13] is Beta-2 adrenergic receptor (Homo sapiens) (UniProt P07550). Kind of assay: Adrenergic beta2 receptor (ADRB2) small molecule antagonists, cell-based qHTS assay (AID 1963592). Also: nearly all actives have a fitted effect of over 50% in size. Also: potency is read from the fitted curve at half-maximal effect. The gist of the method:
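Cells (CHO, stable ADRB2 overexpression) incubated 18-20hr at 37C; compounds added from DMSO; agonist mix (1nM isoproterenol, 100uM IBMX, 25uM Ro-20-1724) added; 0.5hr RT; d2-cAMP and anti-cAMP-cryptate added; 1hr RT; 665/615 nm read.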

The target of assay [14] is D(2) dopamine receptor (Homo sapiens) (UniProt P14416). The experiment in a line: Dopamine D2 receptor (DRD2) small molecule agonists, cell-based qHTS assay (AID 1963594). Also: nearly all actives have a fitted effect of over 35% in size. The method, boiled down: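 HEK293 cells stably expressing DRD2 were cultured 24 h at 37 C, then given Ro20-1724 (0.1 mM final) and compounds for 10 min at room temperature. NKH477 (200nM) was then added for 30 min. cAMP was read by HTRF.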
D(2) dopamine receptor (Homo sapiens), sequence (P14416 whole entry, looked up): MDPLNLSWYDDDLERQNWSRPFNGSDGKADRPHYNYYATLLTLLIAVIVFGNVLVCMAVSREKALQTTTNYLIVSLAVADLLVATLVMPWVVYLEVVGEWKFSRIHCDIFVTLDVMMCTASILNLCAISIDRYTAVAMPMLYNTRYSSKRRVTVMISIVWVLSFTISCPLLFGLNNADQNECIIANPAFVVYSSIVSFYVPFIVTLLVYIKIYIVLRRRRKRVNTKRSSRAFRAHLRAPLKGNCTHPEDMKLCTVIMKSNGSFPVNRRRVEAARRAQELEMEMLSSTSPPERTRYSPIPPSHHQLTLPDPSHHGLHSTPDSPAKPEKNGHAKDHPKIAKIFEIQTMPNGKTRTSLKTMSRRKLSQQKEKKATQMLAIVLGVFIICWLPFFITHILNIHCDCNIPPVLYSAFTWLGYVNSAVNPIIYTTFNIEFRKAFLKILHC

The target is the same in assay [15]. The experiment in a line: Dopamine D2 receptor (DRD2) small molecule antagonists, cell-based qHTS assay (AID 1963595; active = well fitted inhibition curve with a large enough effect in the signal ratio in the repeat runs, with a control signal flat; the % refers to the signal ratio; also: potency is read from the fitted curve at half-maximal effect). The gist of the method: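 Readout: HTRF cAMP, cAMP-d2 competing with cellular cAMP for anti-cAMP cryptate, read after 1 h. Cells: DRD2-HEK293. Conditions: 0.1 mM Ro20-1724, 12 nM quinpirole, 200 nM NKH477, 30 min RT.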
The nature of assay [16]: p53 small molecule agonists, cell-based qHTS assay (AID 1963582; active = well fitted activation curve with a large enough effect in the signal ratio in the repeat runs, not every such curve was filed as active; the % refers to the signal ratio). The gist of the method:
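p53RE-bla beta-lactamase reporter cells rested 5 h at 37 C/5% CO2, then received compounds in DMSO by pin transfer and were incubated 16 h at 37 C. LiveBLAzer B/G FRET substrate was loaded for 2 h at room temperature before fluorescence reading.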

The target in assay [17] is 5-hydroxytryptamine receptor 2A (Homo sapiens) (UniProt P28223). The experiment in a line: 5-hydroxytryptamine receptor 2A (HTR2A) small molecule agonists, cell-based qHTS assay (AID 1963587). Also: nearly all actives have a fitted effect of over 30% in size. The method, boiled down:
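HTR2A-CHO cells, plated 18 h at 37 C/5% CO2, dye-loaded 1 h at 37 C; compounds in DMSO added by pin tool (agonist mode). Intracellular calcium flux read as kinetic fluorescence on FDSS over 2 min at 1 s intervals.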

A short description of assay [18]: cAMP Responsive Elements (CRE) small molecule antagonists, cell-based qHTS assay (AID 1963591; active = well fitted inhibition curve with a large enough effect in the signal ratio in the repeat runs, not every such curve was filed as active; the % refers to the signal ratio). The method, boiled down:
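CRE-bla HEK293T cells were plated 18 h at 37 °C/5% CO2, pinned with compound in DMSO, then stimulated with NKH477 at 0.25 uM final for 3 h. LiveBLAzer B/G FRET substrate was added and plates incubated 2 h at room temperature.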

Assay [19] can be described thus: p53 small molecule agonists, cell-based qHTS assay with human liver microsomes: qHTS cell viability counter screen (AID 1963579). Also: nearly all actives have a fitted effect of over 45% in size. The gist of the method: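 Cytotoxicity counter screen: p53RE-bla, 4,000 cells/well; 5 h settle, 37 C/5% CO2; cpd + HLM 0.5 mg/mL + NADPH 0.5 mg/mL (final); 16 h, 37 C; CellTiter-Glo, 30 min RT, luminescence.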

Results filed as inconclusive are left out. Activity calls are given as the source filed them. Unless noted, calls follow the shape of the full dose curve.

5-hydroxytryptamine receptor 2A (Homo sapiens), sequence (P28223 whole entry, looked up): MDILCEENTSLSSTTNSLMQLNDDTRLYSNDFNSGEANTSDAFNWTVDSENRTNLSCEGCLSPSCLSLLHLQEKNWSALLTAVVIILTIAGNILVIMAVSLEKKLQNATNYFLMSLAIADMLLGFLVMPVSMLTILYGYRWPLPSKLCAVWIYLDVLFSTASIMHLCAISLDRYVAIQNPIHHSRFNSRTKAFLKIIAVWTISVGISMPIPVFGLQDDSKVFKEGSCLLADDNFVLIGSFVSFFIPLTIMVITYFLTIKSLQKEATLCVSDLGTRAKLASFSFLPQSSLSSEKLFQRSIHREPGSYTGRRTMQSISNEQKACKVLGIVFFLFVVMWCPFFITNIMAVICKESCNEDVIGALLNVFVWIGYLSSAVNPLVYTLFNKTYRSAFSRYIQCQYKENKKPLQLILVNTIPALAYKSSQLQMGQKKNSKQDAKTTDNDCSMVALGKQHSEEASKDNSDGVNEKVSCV
KiSS-1 receptor (Homo sapiens), sequence (Q969F8 whole entry, looked up): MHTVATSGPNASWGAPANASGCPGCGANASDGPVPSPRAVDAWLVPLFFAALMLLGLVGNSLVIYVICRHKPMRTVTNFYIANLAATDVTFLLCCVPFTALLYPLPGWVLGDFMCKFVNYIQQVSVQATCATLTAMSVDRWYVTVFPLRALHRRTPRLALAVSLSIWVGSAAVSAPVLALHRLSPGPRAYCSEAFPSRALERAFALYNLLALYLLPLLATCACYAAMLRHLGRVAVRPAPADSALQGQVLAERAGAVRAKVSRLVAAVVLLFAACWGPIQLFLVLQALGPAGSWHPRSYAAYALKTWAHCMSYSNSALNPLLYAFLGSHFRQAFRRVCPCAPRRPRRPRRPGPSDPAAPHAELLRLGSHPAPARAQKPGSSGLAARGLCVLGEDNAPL
Beta-2 adrenergic receptor (Homo sapiens), sequence (P07550 whole entry, looked up): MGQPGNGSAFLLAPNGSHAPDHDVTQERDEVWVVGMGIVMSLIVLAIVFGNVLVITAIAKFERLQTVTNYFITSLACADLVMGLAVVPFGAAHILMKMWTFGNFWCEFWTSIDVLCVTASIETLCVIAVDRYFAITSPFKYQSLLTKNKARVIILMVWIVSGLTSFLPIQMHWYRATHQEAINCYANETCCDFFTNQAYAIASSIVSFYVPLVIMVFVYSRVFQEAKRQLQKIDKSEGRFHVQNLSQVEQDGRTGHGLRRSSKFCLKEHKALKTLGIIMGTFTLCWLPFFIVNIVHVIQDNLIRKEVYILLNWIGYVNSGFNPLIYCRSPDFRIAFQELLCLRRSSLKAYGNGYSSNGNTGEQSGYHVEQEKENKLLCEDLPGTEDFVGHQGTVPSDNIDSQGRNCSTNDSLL
Gonadotropin-releasing hormone receptor (Homo sapiens), sequence (P30968 whole entry, looked up): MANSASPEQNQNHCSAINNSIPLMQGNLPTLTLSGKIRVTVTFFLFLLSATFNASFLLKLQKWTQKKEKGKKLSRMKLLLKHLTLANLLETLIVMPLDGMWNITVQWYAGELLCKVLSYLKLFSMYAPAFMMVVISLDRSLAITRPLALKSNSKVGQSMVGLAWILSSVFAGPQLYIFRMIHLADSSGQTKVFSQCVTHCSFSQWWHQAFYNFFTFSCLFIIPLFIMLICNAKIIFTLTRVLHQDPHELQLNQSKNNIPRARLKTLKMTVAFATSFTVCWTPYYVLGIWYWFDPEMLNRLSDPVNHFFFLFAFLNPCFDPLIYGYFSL

In the case of `CC(=O)Oc1ccc(C2(c3ccc(OC(C)=O)cc3)C(=O)Nc3ccccc32)cc1`, the Potency entry in assay [1], in assay [2], in assay [5], in [6], in assay [7] and in [8] was “inactive” throughout. The Potency result in assay [9], in assay [10], in [11], in [12], in [13] and in assay [14] was “inactive” in each case. In addition, the Potency entry in assay [15] was “inactive”. For the same compound, the outcome in [3] and in assay [4] was inactive.

Take `CC/C=C\CCOC(=O)c1ccccc1O`: the Potency result in assay [1], in assay [2], in [5], in assay [6], in [8] and in assay [16] was “inactive” in each case. Besides, the Potency entry in assay [9], in assay [17], in [10], in assay [12], in assay [18] and in [13] was “inactive” each time. For the same compound, the Potency result in [14] and in [15] was “inactive” throughout. In addition, the outcome in assay [3] and in [4] was inactive.

In the case of `COC(=O)/C=C\C(=O)O`, the Potency result in assay [1], in assay [2], in assay [5], in [6], in assay [7] and in assay [8] was “inactive” throughout. Also, the Potency result in assay [16], in assay [9], in assay [17], in assay [10], in assay [11] and in assay [12] was “inactive” throughout. Besides, the Potency result in assay [18], in assay [13], in [14] and in assay [15] was “inactive” throughout. Besides, the result in assay [3] and in assay [4] was inactive.

On to `CCC(C)CCCC(C)(C)O` (centres undefined), for which the Potency result in [1], in assay [2], in assay [5], in [6], in assay [19] and in [7] was “inactive” each time. The Potency result in assay [8], in assay [17], in assay [11], in assay [12], in assay [18] and in [13] was “inactive” in each case. Further, the Potency result in [14] and in [15] was “inactive” throughout. For the same compound, the outcome in [3] and in assay [4] was inactive.

For `Nc1cc(C(F)(F)F)ccc1S`, the Potency in [1] is 26.6 µM (active). Also, the Potency result in assay [2], in assay [5], in assay [6], in assay [19], in assay [8] and in assay [9] was “inactive” throughout. Besides, the Potency result in assay [17], in assay [10], in assay [11], in assay [13], in assay [14] and in assay [15] was “inactive” each time. Also, the outcome in assay [3] and in assay [4] was inactive.

In the case of `OC1(c2ccc(Cl)c(C(F)(F)F)c2)CCN(CCCC(c2ccc(F)cc2)c2ccc(F)cc2)CC1`, the Potency is 6.68 µM (active) in [1], 11.2 µM (active) in [8], 26.6 µM (active) in [13] and 0.119 µM (active) in assay [15]. The Potency result in assay [2], in assay [5], in assay [6], in [19], in [7] and in [17] was “inactive” throughout. Further, the Potency entry in assay [14] is “inactive”. The outcome in assay [3] and in [4] was inactive.

As for `CC(=O)C1C(=O)C=C(C)OC1=O` (centres undefined), the Potency result in [1], in assay [2], in [5], in assay [6], in assay [7] and in [8] was “inactive” in each case. Further, the Potency entry in assay [16], in assay [9], in assay [17], in [10], in [11] and in [12] was “inactive” in each case. Further, the Potency entry in assay [18], in assay [13], in [14] and in assay [15] was “inactive” each time. Moreover, the result in [3] and in assay [4] was inactive.

As for `Nc1ccc(S(=O)(=O)O)cc1`, the Potency result in [1], in assay [2], in assay [5], in assay [6], in [19] and in assay [7] was “inactive” each time. The Potency entry in assay [16], in assay [9], in assay [17], in [10], in assay [11] and in [12] was “inactive” in each case. Also, the Potency entry in assay [18], in assay [13], in [14] and in assay [15] was “inactive” throughout. For the same compound, the outcome in assay [3] and in assay [4] was inactive.

These data come from PubChem BioAssay (Tox21).
